High-throughput results (PubChem BioAssay)
Most compounds without a hit are left out; they make up all but 9.5% or so of the library.
Tau fluor cs – counter-screen for tau fibril formation inhibitors; tau K18 P301L Alexa594 fluorescence, heparin fibrillization; Potency, µM (highest dose often 57.7 µM), without a hit: at the top dose activity change, negative = decrease; actives 0.93% (n = 280,000); also: nearly all actives have a fitted effect of over 55% in size
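Human tau K18 P301L (15 uM unlabeled, 0.24 uM Alexa 594-labeled) in 100 mM sodium acetate pH 7 with 20 uM heparin, 6 hr at 37 C. ThT 30 uM added, 1 hr ambient; Alexa 594 FP and total fluorescence read at 555/632 nm.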
Tau ThT inhib – blocks human tau fibril formation measured by thioflavin T. P10636. recombinant tau K18 P301L, heparin-induced fibrillization, ThT fluorescence. Potency, µM (titrated, usually from 57.4 µM), for the others: at the highest dose activity, negative = inhibition, usual class: inhibitors. actives 2.1% (n = 270,000); also: nearly all actives have a fitted effect of over 55% in size
Target sequence (P10636 561-689 P618L limits assumed): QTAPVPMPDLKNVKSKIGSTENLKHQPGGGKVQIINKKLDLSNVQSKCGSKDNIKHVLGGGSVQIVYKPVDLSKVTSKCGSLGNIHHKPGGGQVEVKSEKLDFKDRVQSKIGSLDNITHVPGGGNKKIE
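Fibril formation assay: tau K18 P301L at 15 uM with trace Alexa 594 label, heparin inducer 20 uM, pH 7 sodium acetate buffer, 37 C for 6 hr; endpoint ThT signal.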
ALDH1A1 inh – inhibitors of human aldehyde dehydrogenase 1A1; Purified ALDH1A1, NADH fluorescence, propionaldehyde substrate; Potency, µM (titrated, usually from 75.3 µM), inactives show top-dose activity, negative = inhibition, actives largely listed as inhibitors; actives 7.3% (n = 220,000); AID 1030; active = well fitted inhibition curve with a large enough effect, not every such curve was filed as active; inconclusive = small, poorly fitted or top-dose-only effect, or another doubt; inactive = no such curve, though single readings can be large or run the other way;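 also: plate controls were no enzyme wells and a reference inhibitor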
HPGD block – HPGD (human) dehydrogenase inhibition. P15428. actives 4.3% (n = 150,000). purified HPGD, NADH fluorescence kinetic, PGE2 substrate. Potency, µM, inactives show at the top dose activity change, negative = inhibition, most hits filed as inhibitors; active = well fitted inhibition curve with a large enough effect, not every such curve was filed as active; inconclusive = small, poorly fitted or top-dose-only effect, or another doubt; inactive = no such curve, though single readings can be large or run the other way
Target sequence (P15428 whole entry, looked up): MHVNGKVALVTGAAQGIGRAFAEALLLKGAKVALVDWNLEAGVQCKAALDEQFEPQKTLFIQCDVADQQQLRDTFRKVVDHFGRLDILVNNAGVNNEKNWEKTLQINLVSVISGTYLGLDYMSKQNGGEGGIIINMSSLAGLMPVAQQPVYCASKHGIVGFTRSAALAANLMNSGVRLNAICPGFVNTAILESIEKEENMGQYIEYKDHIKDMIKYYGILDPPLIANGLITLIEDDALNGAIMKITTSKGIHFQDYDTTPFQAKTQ
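20 nM HPGD preincubated 15 min at room temperature with compound in 50 mM Tris-HCl pH 8, 0.01% Tween 20. Started with 1 mM NAD+ and 30 uM prostaglandin E2; NADH fluorescence (360/450 nm) read 5 times over 30-s intervals, last minus first.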
Tau FP inhib – blocks human tau fibril formation measured by polarization; K18 P301L tau heparin fibrillization, Alexa594 FP, 6 h; AID 1468; Potency, µM (highest dose often 57.7 µM), for the others: top-dose activity, negative = inhibition, most hits filed as inhibitors; actives 0.39% (n = 280,000); also: nearly all actives have a fitted effect of over 55% in size
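Quantitative HTS format: compounds meet 15 uM recombinant K18 P301L tau and Alexa 594-tau tracer in 100 mM sodium acetate pH 7; 20 uM heparin triggers fibrillization at 37 C over 6 hr; FP gives the signal.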
NPSR antagonist – neuropeptide S receptor (human) antagonism, cAMP; Q6W5P4; CHO-NPSR cells, cAMP TR-FRET, antagonist mode; Potency, µM (doses to about 38.3 µM), inactives show top-dose activity change, negative = inhibition, usual class: inhibitors; actives 1% (n = 220,000); AID 1461; also: nearly all actives have a fitted effect of over 50% in size
Target sequence (Q6W5P4 whole entry, looked up): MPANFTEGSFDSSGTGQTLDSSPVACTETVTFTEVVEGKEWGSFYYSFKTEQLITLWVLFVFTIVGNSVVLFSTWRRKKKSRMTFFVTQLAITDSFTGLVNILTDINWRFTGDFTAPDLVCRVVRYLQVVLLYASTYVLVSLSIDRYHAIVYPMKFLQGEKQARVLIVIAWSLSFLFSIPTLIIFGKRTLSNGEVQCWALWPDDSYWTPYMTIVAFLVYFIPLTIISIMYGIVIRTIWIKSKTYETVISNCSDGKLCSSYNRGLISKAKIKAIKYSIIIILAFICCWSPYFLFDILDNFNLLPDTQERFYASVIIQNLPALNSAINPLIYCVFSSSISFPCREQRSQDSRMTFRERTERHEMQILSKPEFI
Numbers without * were called inactive; u = inconclusive; x = no result given; [ ] = remark or other dose. Unless noted, calls follow the shape of the dose curve; as a rule, active = well fitted curve in the direction sought with a large enough effect; inconclusive = small, poorly fitted or top-dose-only effect, or another doubt; inactive = no such curve, though single readings can be large; an effect the other way counts as inactive or inconclusive. Unless noted, % is scaled to controls: 0 for no effect and ±100 for the full control effect; potency is read from the fitted curve at half-maximal effect.

SMILES | Tau fluor cs | Tau ThT inhib | ALDH1A1 inh | HPGD block | Tau FP inhib | NPSR antagonist
Nn1c(Cc2ccccc2F)nnc1SCCOc1ccc(Cl)cc1 | -11.7% | -3.1% | u | u | -5.1% | -30.8%
CCn1c(SCC(=O)Nc2ccccc2C)nc2nc3c(cc2c1=O)COC(C)(C)C3 | -14.1% | -7.3% | 14.1µM* | x | -11.8% | u
Cc1nc(Cl)cc(CS(=O)(=O)c2ccc(Cl)cc2)n1 | 4.4% | -0.9% | 20µM* | x | 1.0% | 8.9%
C/C(=N\Nc1nc2ccccc2s1)c1cccs1 | -6.1% | 0.6% | 5.3% | 14.1µM* | 2.2% | -16.3%
O=C(O)c1ccc2c(c1)C(=O)N(Cc1ccccc1)C2=O | -2.0% | -9.1% | -11.4% | 14.1µM* | 2.9% | 2.0%[46.1 µM]
CCc1ccc(S(=O)(=O)/N=C2/C=C(Sc3ncn[nH]3)C(=O)c3ccccc32)cc1 | u | 3.98µM* | 5.01µM* | 1.58µM* | 11.2µM* | 10µM*
COc1ccc(CCNC(=O)C2CCN(S(=O)(=O)c3cc(OC)ccc3OC)CC2)cc1 | 1.0% | -1.8% | u | -2.7% | -3.4% | -15.3%[46.1 µM]
O=C(O)CCN1CCOCC1 | -0.7% | -1.2% | 8.6% | -5.8% | -2.3% | -4.1%[46.1 µM]
O=C(CCCCCN1C(=O)c2ccccc2C1=O)Nc1nccs1 | -10.4% | -4.9% | -0.8% | 7.08µM* | 2.8% | -24.5%[46.1 µM]
CCOC(=O)/C(=C\c1cccc(O)c1)c1nc2sc(C)c(C)c2c(=O)[nH]1 | -16.2% | 20µM* | 7.94µM* | 7.94µM* | u | 10µM*
Cc1ccccc1CSc1nc2cccnc2n1Cc1ccc(C(=O)NC2CC2)cc1 | -12.7% | -1.7% | x | x | 5.6% | x
CC1=NNC(=O)/C1=C\c1cn(-c2ccccc2)nc1-c1ccc(Cl)cc1 | -16.9% | u | -2.3% | -10.9% | -0.3% | 2.51µM*
COc1cc([N+](=O)[O-])cc(/C=N/NC(=O)c2cc(-c3ccccc3)nc3ccccc23)c1O | u | 15.8µM* | x | x | 13.0% | -3.4%
O=C(O)NCC1CCCCC1 (tested in a mixture with another compound) | x | x | -7.7%[13.5 µM] | -10.7% | x | x
COc1ccc2ncc3c(-c4ccc(C)c(C)c4)nn(CC(=O)Nc4ccccc4)c3c2c1 | -22.4% | -13.2% | x | x | -9.5% | x
Cc1nn(-c2ccccc2)c(OC(=O)C(C)C)c1Sc1ccccc1 | -14.3% | u | x | x | -13.8% | x
O=C(O)C(CC1CCCCC1)N1CCS(=O)(=O)CC1 (stereo not drawn) | 9.2% | 2.6% | 5.3% | x | 7.7% | 9.7%
Cc1ncc2c(c1O)COP(=O)(O)OC2 | -5.6% | -3.4% | 4.7% | -1.4% | -8.3% | x
O=C(CCCCCn1c(=O)[nH]c2ccsc2c1=O)N1CCCCC1 | -0.3% | -12.3% | -1.4% | 14.1µM* | 4.5% | 1.4%[46.1 µM]
O=C1C(=O)N(CC(=O)N2CCCC2)c2ccccc21 | -5.8% | -4.0% | 3.55µM* | x | -7.5% | 16.7%
O=C(O)CCSc1nnc(COc2cccc3ccccc23)n1-c1cccc(Cl)c1 | 10.5% | 1.6% | 2.6% | x | 2.8% | -6.9%
CCCCCCCCCCCCCCCC(=O)N[C@@H](COP(=O)(O)O)C(=O)O | 4.2% | -2.8% | 3.0% | u | 1.1% | x
COc1c(Cl)cc(Cl)cc1/C=C(\C#N)c1nc2ccccc2[nH]1 | -9.3% | -3.6% | x | x | -4.0% | x
c1ccc(Oc2nc(NC3CCCCC3)c3[nH]cnc3n2)cc1 | -8.6% | 0.9% | u | -4.2% | -0.8% | x
N#Cc1cc(C(=O)c2ccccc2O)cn(-c2nccs2)c1=O | -29.3% | u | u | 31.6µM* | -14.6% | -16.2%
SMILES | Tau fluor cs | Tau ThT inhib | ALDH1A1 inh | HPGD block | Tau FP inhib | NPSR antagonist
CS(=O)c1ccccc1-c1nc(-c2cc(C(F)(F)F)cc(C(F)(F)F)c2)no1 (stereo not drawn) | -24.8% | -16.3% | -6.4% | u | 1.9% | u
COc1ccccc1CN(CC(=O)NCc1ccco1)C(=O)CNS(=O)(=O)c1ccccc1 | 1.2% | -16.5% | u | -2.3% | 1.2% | -10.3%[46.1 µM]
O=c1cc(-c2c(F)c(F)c(F)c(F)c2F)oc2ccccc12 | -13.7% | -21.2% | 15.8µM* | -21.2% | -4.9% | u
CCCC1(C)NC(=O)c2ccccc2O1 (stereo not drawn) | -10.0% | -9.1% | 6.2% | x | -3.5% | -0.5%
CCN(c1ccc(NC(=O)COC(=O)/C=C/c2cccs2)cc1)C(C)C | u | u | 0.126µM* | x | u | -18.3%
CCOC(=O)c1c(NC(=O)c2cnn3c2NC(c2cccc(OC)c2)CC3C(F)(F)F)sc2c1CCCC2 (stereo not drawn) | -6.9% | 1.1% | -10.0% | u | -6.3% | 8.3%
COc1ccccc1N1CCN(Cc2ccc(Br)o2)CC1 | -2.8% | -9.5% | 12.6µM* | -8.8% | 0.9% | -4.5%[46.1 µM]
CCC(c1nnnn1Cc1ccco1)N(Cc1cc2cc(C)cc(C)c2[nH]c1=O)CC1CCCO1 (stereo not drawn) | -17.9% | u | 12.6µM* | -14.8% | -10.1% | u
CC(C)C(OC(=O)c1nsc(Cl)c1Cl)C(=O)NCc1ccc2c(c1)OCO2 (stereo not drawn) | -4.4% | 6.5% | -5.3% | 2.24µM* | -2.2% | -15.5%[46.1 µM]
Cc1nc(-c2ccccc2)sc1C(=O)NN | -8.9% | -10.8% | 4.47µM* | x | u | 18.4%
O=C(CNc1cccc(C(F)(F)F)c1)N/N=C/c1cn(-c2ccccc2)nc1-c1ccccc1 | u | -0.3% | -0.2% | u | 8.91µM* | -36.6%
COc1cc(/C=C2\C(=O)N(CCC#N)N=C2C)c(Br)cc1OC(C)C | -3.9% | -16.0% | -8.3% | 8.91µM* | -10.9% | -2.1%[46.1 µM]
O=C(NCc1ccc2c(c1)OCO2)C(=O)NCC1CCCO1 (stereo not drawn) | -7.2% | -0.7% | 12.1% | x | -10.5% | 15.0%
COc1ccc(Nc2ccc3c(c2)=NC2(CCCCC2)[N+]=3[O-])cc1 | u | 4.47µM* | 3.55µM* | -16.4% | u | u
Oc1c(C=NCc2ccc(F)cc2)[nH]c2ccc(Br)c(Cl)c12 | u | u | 4.47µM* | u | -7.4% | 1.0%[46.1 µM]
Cc1noc(C)c1C(=O)N1CCC(CO)(Cc2ccccc2)CC1 | -1.1% | -6.3% | 3.98µM* | x | 1.8% | -10.2%
CCCN1CCN(c2cc3c(cc2F)c(=O)c(S(=O)(=O)c2ccc(CC)cc2)cn3CC)CC1 | -0.9% | 0.4% | x | x | 1.4% | x
CC(=O)c1cc2c(cc1NC(=O)CN1CCCCCCC1)OCO2 | -19.8% | u | 10µM* | -10.0% | -7.3% | -11.4%[46.1 µM]
CCOc1ccc(OCC)c(NC(=O)c2cc(-c3cccs3)nc3ccccc23)c1 | -17.7% | 5.2% | x | x | -13.3% | x
CCCOc1ccc(CNC(=O)c2cc3ccccn3n2)cc1 | -10.5% | -3.7% | x | x | -0.4% | x
CCC(=O)c1ccc(O)c(CC=C(C)C)c1 | -4.8% | -3.1% | u | u | -0.4% | 8.2%[46.1 µM]
